Results filed as inconclusive are left out. Active and inactive are the calls of the source. Unless noted, calls come from the whole dose curve; as a rule, active = well fitted curve in the direction sought with a large enough effect in the repeat runs; inconclusive = weak or mixed curves; inactive = no such curve, though single readings can be large; an effect the other way counts as inactive or inconclusive.
How the values were obtained:
[1] = qHTS assay to identify small molecule antagonists of the estrogen related receptor (ERR) signaling pathway - cell viability counter screen (AID 1224818); note: series mostly up to about 46 µM
How it was run: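 ERR cells, 2,000 per well, compound added after 6 h and incubated 17.5 h at 37 C. Viability read by CellTiter-Fluor fluorescence after a further 30 min at 37 C.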

[2] = qHTS assay to identify small molecule antagonists of the estrogen related receptor (ERR) signaling pathway (AID 1224819; note: nearly all actives have a fitted effect of over 50% in size; note: potency is the fitted concentration of half-maximal effect)
How it was run: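 ERR reporter cell line (NTP) plated at 2,000 cells/well, settled 6 h at 37C/5% CO2, then exposed to LOPAC compounds for 18 h at 37C. One-Glo luciferase luminescence read after 30 min at room temperature.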

[3] = qHTS assay to identify small molecule agonists of the estrogen related receptor (ERR) signaling pathway (AID 1224820)
How it was run: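 Quantitative HTS of the LOPAC library used NTP ERR reporter cells treated 18 h at 37 C. Signal is luminescence after One-Glo addition and a 30 min room-temperature incubation.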

[4] = test system: estrogen-related receptor alpha (ERRalpha) with PGC-1alpha coactivator, human; assay: qHTS assay to identify small molecule antagonists of the estrogen related receptor signaling pathway with the pleiotropic PPARgamma coactivator (PGC) (AID 1224821; calls by dose curve;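 note: series mostly up to about 46 µM; lower luminescence signal means antagonism of PGC/ERR signalling; nearly all actives have a fitted effect of over 50% in size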)
How it was run: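 Quantitative HTS for antagonism: PGC/ERR cells received compounds after 6 h attachment and were incubated 18 h at 37 C, with luminescence (One-Glo) as the endpoint.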

[5] = qHTS assay to identify small molecule antagonists of the estrogen related receptor signaling pathway with the pleiotropic PPARgamma coactivator (PGC) cell viability counter screen (AID 1224822; note: series mostly up to about 46 µM)
How it was run: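 PGC/ERR cells rested 6 h, then compound-treated 17.5 h at 37 C. CellTiter-Fluor added for 30 min at 37 C, viability measured by fluorescence intensity.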

[6] = qHTS assay to identify small molecule agonists of the estrogen related receptor signaling pathway with the pleiotropic PPARgamma coactivator (PGC) (AID 1224823)
How it was run: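 Cell-based luciferase assay in the NTP-supplied PGC/ERR line, 2,000 cells/well; 18 h compound exposure at 37 C, luminescence after One-Glo.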

Measured: Potency

NC(CP(=O)(O)O)C(=O)O (centres undefined)
inactive: [1] | [2] | [3] | [4] | [5] | [6]

CCN1C[C@@]2(COC)C3[C@@H](OC)C4[C@H]1C3([C@@H]1C[C@@]3(O)[C@H](OC(=O)c5ccccc5)[C@@H]1[C@]4(OC(C)=O)[C@@H](O)[C@@H]3OC)[C@H](OC)C[C@H]2O
inactive: [1] | [2] | [3] | [4] | [5] | [6]

C[N+](C)(C)CCOC(=O)CBr
inactive: [1] | [2] | [3] | [4] | [5] | [6]

C=CCN1C[C@@H](C)N([C@H](c2ccc(C(=O)N(CC)CC)cc2)c2cccc(OC)c2)C[C@@H]1C
inactive: [1] | [3] | [4] | [5] | [6]
active: [2] 26.6 µM

From PubChem BioAssay (Tox21)
